{"source": "PubChem BioAssay AID1532", "about": "(PCMD, 2009)", "test_system": "RmlC (dTDP-4-dehydrorhamnose 3,5-epimerase) and RmlD (dTDP-4-dehydrorhamnose reductase), coupled enzyme assay", "experiment": "RmlC and RmlD coupled enzyme inhibitors, primary screen, biochemical, 384-well, compound mixtures, retest (AID 1532)", "settings": "384-well mixture HTS, at 5.5 µM, stronger effect = higher value", "key": {"[1]": {"settings": "measured here: mean retest inhibition"}}, "note": "Out of some 110,000 compounds screened, about 420 (0.38%) were called active. This is one part of a sample in which actives are shown more often than they occur. Cut-off read from the data, not from the text of the source: active = inhibition above about 30% (passing the limit was not always enough); inconclusive = no clear call, values can overlap the other calls."}
{"smiles": "C[C@@H](C(=O)N1CCNCC1)n1cc(CCC(=O)O)nn1", "values": [{"measurement": "inhibition", "result": "-10.6% (inactive)"}]}
{"smiles": "COc1cccc(-c2nnc(N(C)C(=O)c3ccno3)s2)c1", "values": [{"measurement": "inhibition", "result": "11.7% (inactive)"}]}
{"smiles": "CCCC[C@@H]1CN=C(N)N1CCCC", "values": [{"measurement": "inhibition", "result": "-28.4% (inactive)"}]}
{"smiles": "COC(=O)CCCC1=CC2=CC(=O)C(C)(OC(=O)c3cccs3)C(=O)C2=CN1CC1CC1", "note": "(stereo not given)", "values": [{"measurement": "inhibition", "result": "1.92% (inactive)"}]}
{"smiles": "Cc1cc(C(=O)Nc2c(C)n(C)n(-c3ccccc3)c2=O)cs1", "values": [{"measurement": "inhibition", "result": "-9.2% (inactive)"}]}
{"smiles": "C#CCOCCOCCOCCNc1nc(N2CCN(C(=O)[C@H](CCC(=O)O)n3cc(C(N)CO)nn3)CC2)nc(N2CCN(C(=O)[C@H](Cc3ccc(O)cc3)n3cc(C(N)[C@H](C)CC)nn3)CC2)n1", "note": "(stereo not given in full)", "values": [{"measurement": "inhibition", "result": "7.3% (inactive)"}]}
{"smiles": "COC(=O)Nc1c(C)n(C)n(-c2ccccc2)c1=O", "values": [{"measurement": "inhibition", "result": "3.72% (inactive)"}]}
{"smiles": "CCCC[C@@H]1CN=C(N)N1CCc1cccc(F)c1", "values": [{"measurement": "inhibition", "result": "4.76% (inactive)"}]}
{"smiles": "COc1ccc(C[C@H]2CN3C(=NC[C@H]3C)N2CCNC(=O)CCC2CCCCC2)cc1", "values": [{"measurement": "inhibition", "result": "6.01% (inactive)"}]}
{"smiles": "C#CCO[C@@H]1C[C@H](n2cnc3c(=O)[nH]c(NC(=O)C(C)C)nc32)O[C@@H]1CO", "values": [{"measurement": "inhibition", "result": "17.4% (inactive)"}]}
{"smiles": "CN1CCN(C(CNS(=O)(=O)c2cccs2)c2cccnc2)CC1", "note": "(stereo not given)", "values": [{"measurement": "inhibition", "result": "-1.39% (inactive)"}]}
{"smiles": "CCN1C(=O)N[C@@H](CCc2ccccc2)C(C(=O)OC)=C1C", "values": [{"measurement": "inhibition", "result": "4.12% (inactive)"}]}
{"smiles": "Cc1ccc(-c2csc(NCCc3nc4cc(Cl)c(Cl)cc4n3CCOCCO)n2)cc1", "values": [{"measurement": "inhibition", "result": "7.32% (inactive)"}]}
{"smiles": "C=CCNC(=O)c1csc(-c2ccccc2)n1", "values": [{"measurement": "inhibition", "result": "10.9% (inactive)"}]}
{"smiles": "C=CCNc1nc(N)c(C(=C(C#N)C#N)c2ccccc2)s1", "values": [{"measurement": "inhibition", "setting": "above what the read-out allows, likely interference", "result": "654% (active)"}]}
{"smiles": "CCOC(=O)CN1C(=O)N[C@@H](c2ccc(Br)cc2)C(C(C)=O)=C1C", "values": [{"measurement": "inhibition", "result": "-1.77% (inactive)"}]}
{"smiles": "COC(=O)c1c(C)cc(O)c(C)c1O", "values": [{"measurement": "inhibition", "result": "12% (inactive)"}]}
{"smiles": "CC(C)(C)Oc1ccccc1Nc1nc(NCCO)nc(N2CCCC2)n1", "values": [{"measurement": "inhibition", "result": "-10.1% (inactive)"}]}
{"smiles": "NC1=NC[C@@H](Cc2ccc(O)cc2)N1CC1CCCCC1", "values": [{"measurement": "inhibition", "result": "10.2% (inactive)"}]}
{"smiles": "C=CCOC(=O)C1=C[C@@H](c2ccccc2)C[C@@H](OCc2ccc(CO)cc2)O1", "values": [{"measurement": "inhibition", "result": "4.95% (inactive)"}]}
{"smiles": "CC[C@H](C)[C@@H](C(=O)N1CCNCC1)n1cc([C@@H](N)Cc2ccc(O)cc2)nn1", "values": [{"measurement": "inhibition", "result": "-30% (inactive)"}]}
{"smiles": "CC1(c2nnc(-c3ccncc3)o2)CC(c2cccnc2)=NO1", "note": "(stereo not given)", "values": [{"measurement": "inhibition", "result": "-44.9% (inactive)"}]}
{"smiles": "O=C1CCC(=O)N(O)CCCCCNC(=O)CCC(=O)N(O)CCCCCNC(=O)CCC(=O)N(O)CCCCCN1", "values": [{"measurement": "inhibition", "result": "-1.74% (inactive)"}]}
{"smiles": "O=C(CCS(=O)(=O)c1ccccc1)Nc1nc2c(s1)CCCC2", "values": [{"measurement": "inhibition", "result": "-10.7% (inactive)"}]}
{"smiles": "Fc1ccc2nc(Nc3nc4c(s3)CCCC4)sc2c1", "values": [{"measurement": "inhibition", "result": "35.3% (active)"}, {"measurement": "inhibition", "setting": "[1]", "result": 127, "unit": "%"}]}
{"smiles": "Fc1ccc2nc(N3CCCCC3)sc2c1", "values": [{"measurement": "inhibition", "result": "-11.1% (inactive)"}]}
{"smiles": "CCCCN1C(N)=NC[C@@H]1CC1CCCCC1", "values": [{"measurement": "inhibition", "result": "6.72% (inactive)"}]}
{"smiles": "NC(=O)[C@H]1CC2(CC(c3cccc(NC(=O)[C@H]4CCC(=O)N4)c3)=NO2)CN1C(=O)c1ccccc1C(=O)c1ccccc1", "note": "(stereo not given in full)", "values": [{"measurement": "inhibition", "result": "20.3% (inactive)"}]}
{"smiles": "Cc1cccc(NC(=S)NCc2ccc3[nH]c4c(c3c2)CCCC4)c1", "values": [{"measurement": "inhibition", "result": "-2.9% (inactive)"}]}
{"smiles": "COc1ccc(SCCN2CCN(CC(C)C)CCC2=O)cc1", "values": [{"measurement": "inhibition", "result": "8.87% (inactive)"}]}
{"smiles": "CCOC(=O)c1csc(NC(=O)c2ccc(S(=O)(=O)N3CCCC3)cc2)n1", "values": [{"measurement": "inhibition", "result": "96.7% (active)"}, {"measurement": "inhibition", "setting": "[1]", "result": 82.9, "unit": "%"}]}
{"smiles": "CCOC(=O)CSc1nnc(NC(=O)c2cccc(S(=O)(=O)N3CCCC3)c2)s1", "values": [{"measurement": "inhibition", "result": "5.07% (inactive)"}]}
{"smiles": "COc1ccc(C(=O)Nc2nc(-c3ccc(S(=O)(=O)N4CCOCC4)cc3)cs2)cc1", "values": [{"measurement": "inhibition", "result": "-26.7% (inactive)"}]}
{"smiles": "Cc1nc(-c2ccc(Cl)cc2)sc1C1(C)CC(c2ccccc2F)=NO1", "note": "(stereo not given)", "values": [{"measurement": "inhibition", "result": "7.68% (inactive)"}]}
{"smiles": "COC(=O)C1=C[C@@H](C(=O)OC)[C@@H]2C3=C(C(=O)[C@]2(C)NC(=O)c2ccccc2)[C@H](C)n2c(=O)n(C)c(=O)n2[C@@H]3C1", "values": [{"measurement": "inhibition", "result": "2.28% (inactive)"}]}
{"smiles": "O=C(C1=C[C@H](c2ccc(C(F)(F)F)cc2)C[C@H](OCc2ccc(CO)cc2)O1)N1CCN(Cc2ccccc2)CC1", "values": [{"measurement": "inhibition", "result": "3.78% (inactive)"}]}
{"smiles": "CCN1C(=O)N[C@@H](c2ccccc2)C(C(=O)OC)=C1C", "values": [{"measurement": "inhibition", "result": "-30% (inactive)"}]}
{"smiles": "Cc1ccc(C)c(CSc2nc(-c3ccco3)nc3c2c(=O)n(C)c(=O)n3C)c1", "values": [{"measurement": "inhibition", "result": "4.13% (inactive)"}]}
{"smiles": "C/C=C(/C)C(=O)Nc1cccc(C2=NOC3(C2)C[C@@H](C(N)=O)N(C(=O)C2(C)CC2)C3)c1", "note": "(stereo not given in full)", "values": [{"measurement": "inhibition", "result": "4.45% (inactive)"}]}
{"smiles": "NC(=O)C1=C[C@@H](c2csc3ccccc23)C[C@@H](OCc2ccc(CO)cc2)O1", "values": [{"measurement": "inhibition", "result": "19.8% (inactive)"}]}
{"smiles": "CCCCCCCCCCCCN1[C@@H](CC(C)=O)c2cc(F)cc(F)c2S1(=O)=O", "values": [{"measurement": "inhibition", "result": "-11.3% (inactive)"}]}
{"smiles": "COc1ccccc1C1=CC(=O)CCC1", "values": [{"measurement": "inhibition", "result": "7.57% (inactive)"}]}
{"smiles": "CC1(C)C2CC[C@]3(C)C(CC=C4[C@@H]5C[C@@](C)(CO)CC[C@]5(C(=O)O)CC[C@]43C)[C@@]2(C)CC[C@@H]1O", "note": "(stereo not given in full)", "values": [{"measurement": "inhibition", "result": "9.9% (inactive)"}]}
